Measured values published in PubChem BioAssay AID1159580 (chemical genetic matrix, 2015).
Values joined by “and” are separate entries in the source; they are usually repeats but may differ in a detail not shown here. Equal entries are not always repeated. Hit rate of the full screen: of about 5,500 compounds, about 2,000 (36%) were called active. Roughly 18% stayed inconclusive and do not appear here. Cut-off read from the data, not from the text of the source: active = normalized growth mostly below about 0.91 (no sharp cut-off); inconclusive = no clear call, values can overlap the other calls; inactive = mostly above about 0.92. Some of the results follow.

Test: chemical genetic growth profiling, strain panel (AID 1159580);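 note: tested at 20 µM; growth read once vehicle control cultures reached saturation at 30 °C; 1 = growth at the plate median or of vehicle wells; lower values mean less growth of the strain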
Details: S. cerevisiae deletion strains, growth OD

Measured: normalized growth

C=C(CC)C(=O)c1ccc(OCC(=O)O)c(Cl)c1Cl
active: locus YDL185W, strain tfp1, stronger effect = lower value 0.882 | locus YIL125W, strain kgd1, stronger effect = lower value 0.927 | locus YJR066W, strain TOR1, stronger effect = lower value 0.708 | locus YKL068W, stronger effect = lower value 0.91 | locus YLR113W, strain HOG1, stronger effect = lower value 0.551 | locus YNL183C, strain NPR1, stronger effect = lower value 0.828 | locus YNL271C, strain bni1, stronger effect = lower value 0.917 | locus YPR141C, strain kar3, stronger effect = lower value 0.902
inactive: locus YAL013W, strain DEP1, stronger effect = lower value 0.984 | locus YAL021C, strain ccr4, stronger effect = lower value 1 | locus YAL026C, strain drs2, stronger effect = lower value 0.98 | locus YAL030W, strain snc1, stronger effect = lower value 1.01 | locus YBL061C, strain skt5, stronger effect = lower value 1 | locus YBR009C, strain hhf1, stronger effect = lower value 1.01 | locus YBR021W, strain FUR4, stronger effect = lower value 1.02 | locus YBR023C, strain chs3, stronger effect = lower value 1.03 | locus YBR171W, strain sec66, stronger effect = lower value 1.01 | locus YBR229C, strain ROT2, stronger effect = lower value 0.951 | locus YBR231C, strain swc5, stronger effect = lower value 0.972 | locus YBR279W, strain paf1, stronger effect = lower value 1.01 | locus YCL011C, strain gbp2, stronger effect = lower value 1.03 | locus YCL016C, strain dcc1, stronger effect = lower value 1.04 | locus YCL029C, strain bik1, stronger effect = lower value 0.973 | locus YCL061C, strain MRC1, stronger effect = lower value 1.03 | locus YCL069W, strain vba3, stronger effect = lower value 1 | locus YCR088W, strain abp1, stronger effect = lower value 1.01 | locus YDL005C, strain med2, stronger effect = lower value 0.999 | locus YDL035C, strain GPR1, stronger effect = lower value 0.988 | locus YDL040C, strain nat1, stronger effect = lower value 0.994 | locus YDL074C, strain BRE1, stronger effect = lower value 0.986 | locus YDL101C, strain DUN1, stronger effect = lower value 0.983 | locus YDL134C, strain PPH21, stronger effect = lower value 0.972 | locus YDL192W, strain arf1, stronger effect = lower value 0.972 | locus YDR001C, strain nth1, stronger effect = lower value 1 | locus YDR069C, strain doa4, stronger effect = lower value 0.99 | locus YDR101C, strain arx1, stronger effect = lower value 0.92 | locus YDR137W, strain rgp1, stronger effect = lower value 1.01 | locus YDR150W, strain NUM1, stronger effect = lower value 0.976 | locus YDR159W, strain sac3, stronger effect = lower value 0.955 | locus YDR162C, strain NBP2, stronger effect = lower value 0.966 | locus YDR195W, strain ref2 0.974 | locus YDR297W, strain sur2, stronger effect = lower value 1.02 | locus YDR318W, strain mcm21, stronger effect = lower value 0.992 | locus YDR334W, strain swr1, stronger effect = lower value 1 | locus YDR335W, strain msn5, stronger effect = lower value 1.01 | locus YDR388W, stronger effect = lower value 0.972 | locus YDR392W, strain spt3, stronger effect = lower value 0.948 | locus YDR502C, strain sam2, stronger effect = lower value 0.984 | locus YEL003W, strain gim4, stronger effect = lower value 0.985 | locus YEL037C, strain rad23, stronger effect = lower value 1 | locus YEL061C, strain CIN8 (second series), stronger effect = lower value 1 | locus YEL061C, strain CIN8, stronger effect = lower value 0.996 | locus YER015W, strain faa2, stronger effect = lower value 0.993 | locus YER016W, strain bim1, stronger effect = lower value 0.993 | locus YER110C, stronger effect = lower value 0.963 | locus YER111C, strain swi4, stronger effect = lower value 1 | locus YER155C, strain BEM2 (second series), stronger effect = lower value 0.997 | locus YER155C, strain BEM2, stronger effect = lower value 0.998 | locus YER167W, strain BCK2, stronger effect = lower value 1 | locus YFR010W, strain ubp6, stronger effect = lower value 1.01 | locus YGL078C, strain dbp3, stronger effect = lower value 0.954 | locus YGL086W, strain mad1, stronger effect = lower value 0.977 | locus YGL167C, strain pmr1, stronger effect = lower value 1.01 | locus YGL173C, strain kem1, stronger effect = lower value 1 | locus YGL227W, strain vid30, stronger effect = lower value 1.01 | locus YGL240W, strain doc1, stronger effect = lower value 1.02 | locus YGL248W, strain PDE1, stronger effect = lower value 0.985 | locus YGL253W, strain hxk2, stronger effect = lower value 0.988 | locus YGR078C, strain PAC10, stronger effect = lower value 0.964 | locus YGR135W, strain pre9, stronger effect = lower value 1.05 | locus YGR229C, strain SMI1, stronger effect = lower value 1 | locus YGR252W, strain gcn5, stronger effect = lower value 1.2 | locus YHR013C, strain ard1, stronger effect = lower value 1.04 | locus YHR027C, strain rpn1, stronger effect = lower value 1.02 | locus YHR030C, strain SLT2, stronger effect = lower value 0.985 and 0.868 | locus YHR079C, strain IRE1 (second series), stronger effect = lower value 0.982 | locus YHR079C, strain IRE1, stronger effect = lower value 0.869 | locus YHR094C, strain hxt1, stronger effect = lower value 0.955 | locus YHR129C, strain ARP1, stronger effect = lower value 0.977 | locus YHR142W, strain chs7, stronger effect = lower value 1.04 | locus YHR200W, strain rpn10, stronger effect = lower value 0.984 | locus YIL066C, strain RNR3, stronger effect = lower value 0.968 | locus YIL073C, strain SPO22, stronger effect = lower value 0.995 | locus YIR030C, strain dcg1, stronger effect = lower value 0.993 | locus YJL092W, strain hpr5, stronger effect = lower value 1.01 | locus YJL095W, strain BCK1 (second series), stronger effect = lower value 1.03 | locus YJL115W, strain asf1, stronger effect = lower value 1 | locus YJL129C, strain trk1, stronger effect = lower value 1.02 | locus YJL134W, strain LCB3, stronger effect = lower value 0.983 | locus YJL154C, strain vps35, stronger effect = lower value 0.997 | locus YJL164C, strain tpk1, stronger effect = lower value 1.03 | locus YJL166W, strain qcr8, stronger effect = lower value 1.05 | locus YJL168C, strain set2, stronger effect = lower value 0.971 | locus YJL187C, strain SWE1 (second series), stronger effect = lower value 0.968 | locus YJL187C, strain SWE1, stronger effect = lower value 1 | locus YJR043C, strain POL32, stronger effect = lower value 0.981 | locus YJR075W, strain HOC1, stronger effect = lower value 0.982 | locus YKL009W, strain mrt4, stronger effect = lower value 0.923 | locus YKL085W, strain MDH1 (second series), stronger effect = lower value 0.938 | locus YKL085W, strain MDH1, stronger effect = lower value 0.938 | locus YKL160W, strain elf1, stronger effect = lower value 1.06 | locus YKR001C, strain vps1, stronger effect = lower value 0.906 | locus YKR026C, strain gcn3, stronger effect = lower value 1 | locus YKR091W, strain srl3, stronger effect = lower value 1.01 | locus YLL001W, strain dnm1, stronger effect = lower value 1.05 | locus YLL026W, stronger effect = lower value 1.01 | locus YLL041C, strain sdh2, stronger effect = lower value 1 | locus YLR027C, strain aat2, stronger effect = lower value 0.995 | locus YLR039C, strain RIC1, stronger effect = lower value 0.91 | locus YLR058C, strain SHM2, stronger effect = lower value 0.972 | locus YLR102C, strain apc9, stronger effect = lower value 0.972 | locus YLR221C, strain rsa3, stronger effect = lower value 1.04 | locus YLR258W, strain gsy2, stronger effect = lower value 1.02 | locus YLR262C, strain YPT6 (second series), stronger effect = lower value 1.01 | locus YLR262C, strain YPT6, stronger effect = lower value 0.873 | locus YLR268W, strain sec22, stronger effect = lower value 0.99 | locus YLR320W, strain mms22, stronger effect = lower value 1.08 | locus YLR330W, strain CHS5, stronger effect = lower value 0.978 | locus YLR342W, strain FKS1 (second series), stronger effect = lower value 0.983 | locus YLR342W, strain FKS1, stronger effect = lower value 1.01 | locus YLR357W, strain rsc2, stronger effect = lower value 0.995 | locus YLR370C, strain arc18, stronger effect = lower value 1.02 | locus YLR371W, strain rom2, stronger effect = lower value 0.953 | locus YLR384C, strain iki3, stronger effect = lower value 1.01 | locus YLR418C, strain cdc73, stronger effect = lower value 1 | locus YML016C, strain PPZ1, stronger effect = lower value 0.982 | locus YML032C, strain rad52, stronger effect = lower value 0.962 | locus YML120C, strain ndi1, stronger effect = lower value 1.05 | locus YML124C, strain tub3, stronger effect = lower value 0.98 | locus YMR058W, strain fet3, stronger effect = lower value 1 | locus YMR078C, strain ctf18, stronger effect = lower value 0.962 | locus YMR125W, strain sto1, stronger effect = lower value 1.02 | locus YMR129W, stronger effect = lower value 1.01 | locus YMR205C, strain PFK2, stronger effect = lower value 1.06 | locus YMR223W, strain ubp8, stronger effect = lower value 1.02 | locus YMR231W, strain pep5, stronger effect = lower value 0.978 | locus YMR307W, strain GAS1, stronger effect = lower value 1 | locus YNL067W, strain RPL9B, stronger effect = lower value 0.986 | locus YNL071W, strain lat1, stronger effect = lower value 1.01 | locus YNL209W, strain ssb2, stronger effect = lower value 1.02 | locus YNL233W, strain BNI4, stronger effect = lower value 0.988 | locus YNL248C, strain rpa49, stronger effect = lower value 1.01 | locus YNL250W, strain rad50, stronger effect = lower value 0.913 | locus YNL298W, strain CLA4, stronger effect = lower value 0.912 | locus YNL307C, strain MCK1, stronger effect = lower value 0.98 | locus YNL322C, strain KRE1 (second series), stronger effect = lower value 1.02 | locus YNR049C, strain mso1, stronger effect = lower value 1.01 | locus YNR052C, strain pop2, stronger effect = lower value 0.981 | locus YOL006C, strain TOP1, stronger effect = lower value 1 | locus YOL012C, strain htz1 1.29 | locus YOL147C, strain pex11, stronger effect = lower value 0.99 | locus YOR001W, strain rrp6, stronger effect = lower value 0.948 | locus YOR061W, strain CKA2, stronger effect = lower value 0.964 | locus YOR069W, strain VPS5, stronger effect = lower value 0.988 | locus YOR070C, strain gyp1, stronger effect = lower value 1.04 | locus YOR080W, strain dia2, stronger effect = lower value 1.01 | locus YOR083W, strain WHI5, stronger effect = lower value 1.05 | locus YOR106W, strain vam3, stronger effect = lower value 1.04 | locus YOR136W, strain idh2, stronger effect = lower value 0.979 | locus YOR144C, strain elg1, stronger effect = lower value 0.989 | locus YOR184W, strain ser1, stronger effect = lower value 0.991 | locus YOR231W, strain MKK1, stronger effect = lower value 0.909 | locus YOR265W, strain rbl2, stronger effect = lower value 1.01 | locus YOR270C, strain vph1, stronger effect = lower value 1.08 | locus YOR290C, strain snf2, stronger effect = lower value 1.01 | locus YOR316C, strain cot1, stronger effect = lower value 0.96 | locus YPL051W, strain arl3, stronger effect = lower value 0.992 | locus YPL078C, strain atp4, stronger effect = lower value 1.04 | locus YPL106C, strain sse1, stronger effect = lower value 1.01 | locus YPL240C, strain hsp82, stronger effect = lower value 1.02 | locus YPL241C, strain CIN2, stronger effect = lower value 0.983 | locus YPL256C, strain CLN2, stronger effect = lower value 0.899 | locus YPR119W, strain clb2, stronger effect = lower value 0.973 | locus YPR163C, strain tif3, stronger effect = lower value 0.981 | locus YPR167C, strain met16, stronger effect = lower value 0.989 | strain wtn01, stronger effect = lower value 0.997
1 (inactive) and 0.835 (active): locus YJL095W, strain BCK1, stronger effect = lower value
